High-throughput results: PubChem, several laboratories
In the library only some 4.2% were active in any assay of this set; here they are far more common.
tim10-1 inh: tim10-1 yeast growth inhibition; inhibition, % at 20 µM; hit rate 2.2% among 330,000; S. cerevisiae tim10-1 ts strain growth, BacTiter-Glo, 24 h;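 active = inhibition of at least 40%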;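 note: mutant grown at 25 °C; 0% = DMSO wells with yeast and 100% = wells holding no yeast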
tim23-1 inh: growth inhibitors of tim23-1 mutant yeast; hit rate 1.3% among 330,000; S. cerevisiae tim23-1 growth, BacTiter-Glo luminescence, 24 h; inhibition, % at 20 µM; AID 463212;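 active = growth inhibition of the mutant yeast at or above 50%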;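 note: temperature-sensitive mutant grown at 25 °C; plate controls were DMSO-treated mutant yeast for no effect and medium wells lacking yeast for full effect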
NALP3 yeast inh: blocks the NALP3 inflammasome reconstituted in yeast; Yeast reconstituted NLRP3/ASC/caspase-1, beta-gal luminescence, 24 h; inhibition, % at 10 µM; AID 2825; hit rate 0.39% among 330,000;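 active = inhibition of 50% or more; inactive = inhibition below 50%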;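 note: plate controls were induced DMSO wells for no effect and uninduced yeast grown without galactose for full effect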
V-ATPase pHluor: regulators of yeast V-ATPase proton transport; AID 504577; S. cerevisiae, pHLuorin cytosolic pH fluorescence; response, % at 10 µM; hit rate 0.37% among 350,000; in the data active = response mostly above about 7.3%, no sharp cut-off; inactive = mostly below about 5.4%; note: actives read high
TIM10 inh: TIM10 yeast growth inhibition | S. cerevisiae TIM10 strain growth, BacTiter-Glo luminescence, 24 h | inhibition, % at 10 µM | hit rate 1.4% among 330,000;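 active = inhibition of 40% or more at the single tested concentration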;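 note: wild-type TIM10 isogenic control strain grown at permissive 25 °C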
NALP1 yeast inh: inhibitors of NALP1 inflammasome in yeast; S. cerevisiae NALP1/ASC/caspase-1 growth, X-gal OD620, 72 h; inhibition, % at 10 µM; hit rate 0.61% among 280,000; in the data active = inhibition mostly above about 24%, no sharp cut-off; inactive = mostly below about 32%
An asterisk follows results filed as active; / = no result shown; ! = repeats disagree.

SMILES	tim10-1 inh	tim23-1 inh	NALP3 yeast inh	V-ATPase pHluor	TIM10 inh	NALP1 yeast inh
O=C(CCN1C(=O)/C(=C\c2ccccc2Cl)SC1=S)N1CCN(c2ccccc2)CC1	18.0	-9.2	23.4	3.5	6.6	28.9*
COc1ccc(OC(C)C(=O)N(C)Cc2nc(-c3cccc(C)c3)no2)cc1 (configuration not stated)	6.1	14.9	18.7	-2.6	12.2	11.6
Cc1ccc(S(=O)(=O)CCC(=O)c2cccc([N+](=O)[O-])c2)cc1	25.0	26.2	-3.7	27.9*	19.9	4.7
Cc1n[nH]c(C)c1CCNC(=O)C1CCC(=O)N(CCc2cccc(F)c2)C1 (configuration not stated)	19.6	8.7	15.3	-4.5	6.0	12.5
COc1ccccc1Oc1ccc2c(c1)C(=O)N(c1ccc(O)cc1)C2=O	-10.4	-10.1	3.6	2.8	-19.9	28.4*
CC1(C)N=C(C(=O)c2ccccc2)N(O)C1(C)O (configuration not stated)	13.8	13.0	10.8	/	16.4	33.1*
O=C(Nc1ccc(Cl)cc1)c1ccc(OCC2CCCO2)cc1 (configuration not stated)	-13.3	-0.2	29.5	-1.7	0.8	35.0*
COc1ccc(/C=C/C(=O)NC(=S)NCC2CCCO2)cc1 (configuration not stated)	24.6	0.9	0.7	0.0	-0.3	1.0
C[C@H]1COC2=C1C(=O)C(=O)c1c2ccc2c1CCCC2(C)C	/	/	/	-5.1	/	-0.8
CCOc1ccc(S(=O)(=O)Nc2ccccc2C(=O)N2CCOCC2)cc1	2.0	5.3	4.1	-2.2	-3.2	-9.8
Cc1ccc(C)c(Nc2cc(C)nc(-c3ccccc3O)n2)c1	26.2	49.6	-7.3	1.7	38.9	5.5
COc1ccc(C(=O)C(CN2CCOCC2)c2ccccc2)cc1F (configuration not stated)	/	/	/	0.2	/	40.7*
CC1CCN(CCOc2ccc(OCc3ccccc3)cc2)CC1	-47.3	-85.8	34.8	0.7	0.3	49.3*
O=C(O)c1cccc(-n2nc(-c3ccc(Cl)c([N+](=O)[O-])c3)c3ccccc3c2=O)c1	4.1	12.7	11.1	-3.4	15.4	-14.9
O=C1O/C(=C/c2ccccc2)c2ccccc21	-4.3	25.6	35.5	3.3	-3.6	58.8
O=C(Oc1cccccc1=O)c1ccccc1	12.4	11.8	-1.9	0.8	21.9	-7.0
CCC(C)[C@@H]1NC(=O)N(CCCN2CCCC2=O)C1=O (some centres not stated)	-17.0	12.8	7.2	-4.1	7.2	3.0
CCOc1ccc(N(CC(=O)NCC2CCCO2)S(=O)(=O)c2ccc(SC)cc2)cc1 (configuration not stated)	20.6	21.7	2.8	2.5	2.4	34.2*
O=C(Cc1ccccc1)N/N=C/c1cc(Br)cc(Br)c1O	34.3	25.5	9.3	3.5	38.1	-2.9
Cc1cc(OC(=O)C(C)(C)C)c([N+](=O)[O-])c(=O)[nH]1	1.1	8.2	16.5	4.2	0.1	33.9*
Cc1ccc(S(=O)(=O)NC(=O)c2ccccc2C)cc1	-6.2	-0.1	8.2	-1.1	9.9	0.1
COc1ccc(/C=C2\N=C(C)OC2=O)cc1[N+](=O)[O-]	22.3	18.0	2.2	6.0	17.1	39.1*
COC(=O)c1scc(C)c1N/N=C(\C)c1cc(F)c(Cl)cc1F	10.4	-2.5	5.3	0.4	-7.6	42.0*
CCN(CCN(C)C)C(=O)Cn1ncc2c1-c1cc(C)ccc1OC2	0.7	6.6	0.4	1.5	-2.9	41.4*
CCCOC(=O)c1ccc(NC(=O)c2ccc(Br)o2)cc1	-19.4	26.2	39.6	-7.5	-3.6	61.3*
SMILES	tim10-1 inh	tim23-1 inh	NALP3 yeast inh	V-ATPase pHluor	TIM10 inh	NALP1 yeast inh
CCC(=O)Nc1cc(-c2nn(C)c(=O)c3ccccc23)ccc1OC	5.6	25.8	15.2	-2.0	-6.2	4.3
CCCCCC(=O)Nc1nnn(CCC)n1	4.2	14.7	-6.9	1.0	-1.3	42.6*
Cc1cccc(CN2CCN(Cc3nc4c(s3)CCCC4)CC2CCO)n1 (configuration not stated)	21.1	9.8	2.0	2.0	5.8	5.7
COc1ccccc1OCC(=O)NCCSCc1ccccc1Cl	5.7	11.8	12.8	1.4	-17.9	50.8*
O=C1CSc2ccc(S(=O)(=O)CCC(=O)NC3CCCCC3)cc2N1	13.7	12.1	6.8	0.7	4.6	18.5
COC(=O)c1ccccc1C(=O)N1CCC(CCC(=O)NC2CC2)CC1	13.6	11.4	0.9	-1.8	-16.0	15.6
O=C(Oc1cccc2c(O)cccc12)c1ccco1	/	/	/	-1.3	/	/
O=C(C=Cc1cccnc1)c1ccccc1	/	/	/	2.6	/	/
Cc1cc(-c2ccc(C)c(S(=O)(=O)NCCc3ccco3)c2)on1	-22.4	20.1	10.0	5.2	5.9	-21.4
O=C(CNC(=O)c1sc2ccccc2c1Cl)NCc1ccc(F)cc1	-2.5	-3.2	22.8	17.9*	-4.7	/
Cc1ccc(S(=O)(=O)N2CCC(C(=O)OC(C)C(=O)NCc3ccccc3)CC2)cc1C (configuration not stated)	-7.7	11.4	-1.8	0.3	12.5	17.7
CN(C)S(=O)(=O)c1cccc(NC(=O)/C=C/c2ccc(S(=O)(=O)N3CCOCC3)cc2)c1	1.7	4.7	-1.0	-3.0	3.5	/
CCS(=O)(=O)c1ncc(CO)n1CCc1ccccc1	-1.8	3.3	12.0	5.1	4.4	-2.7
N#C/C(=C\c1ccc(O)c([N+](=O)[O-])c1)C(=O)NCc1ccccc1	14.6	20.1	2.6	0.8	1.4	1.3
COc1ccc(CCNC(=O)CN(Cc2ccc(Cl)cc2)S(C)(=O)=O)cc1OC	2.5	10.2	1.1	-1.0	-7.3	28.5*
CCc1ccc(S(=O)(=O)NCc2cn3ccccc3n2)s1	0.7	7.4	-3.2	0.9	0.9	37.9*
Cc1ccc(OC(=S)Nc2ccc(O)cc2)cc1	-4.9	-2.9	15.4	1.9	-4.5	68.9*
COc1ccccc1N1CCN(C(=O)c2cc3cc(F)ccc3[nH]2)CC1	38.8	45.1	7.3	1.6	34.6	10.2
Oc1ccc(CN2CCC(Cc3ccccc3)CC2)c2cccnc12	-13.6	12.5	11.9	/	1.9	31.0*
c1ccc(-c2nnc(OCCN3CCOCC3)c3ccccc23)cc1	3.0	13.3	2.3	-0.1	-1.9	42.3*
CCS(=O)(=O)N1Cc2ccccc2CC1C(=O)N(C)Cc1ccc(OC)c(F)c1 (configuration not stated)	3.5	12.0	21.6	14.9*	18.0	7.6
CCCOC(=O)c1ccc(NC(=O)Oc2ccccc2)cc1	-17.8	-16.7	11.3	1.5	-16.7	22.3*
COCCCNC1=C(Cl)C(=O)c2ccccc2C1=O	30.1	40.6	14.7	3.9	26.6	8.8
Cc1nn(-c2ccccc2)c2[nH]c(=O)cc(C(F)(F)F)c12	5.4	24.9	8.1	2.5	22.5	37.5*
Cn1c(N)c(C(C[N+](=O)[O-])c2c(F)cccc2Cl)c(=O)n(C)c1=O (configuration not stated)	25.1	28.9	23.1	0.5	5.0	44.5*
CC(C)CCSc1nc2[nH]ncc2c(=O)[nH]1	8.9	12.3	20.3	48.0*	-2.5	0.1
